This is an account of results in PubChem BioAssay (EPA / NIEHS).

Test [1] deals with human Constitutive Androstane Receptor (CAR), NR1I3 (gene 9970) (UniProt Q14994). In words: NVS_NR_hCAR_Antagonist: NovaScreen (NVS) Nuclear Receptor Binding Assay for human Constitutive Androstane Receptor Antagonism (CAR) (AID 2283344). The method in brief:
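Cell-free TR-FRET binding read 1 h after dosing, antagonist mode; loss of signal versus DMSO baseline. Primary screen in duplicate at a single 25 uM; actives retested in concentration series.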

The nature of test [2]: NVS_IC_rCaBTZCHL: NovaScreen (NVS) Ion Channel Assay for Calcium Channel, Type L, Benzothiazepine Site (CaBTZCHL) (AID 2283337). The method in brief: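 Scintillation counting of filter-bound radioligand gave the read-out, with reduced binding versus DMSO scored as activity. Membranes came from rat cortex and were read 1.5 h after compound addition. Chemicals were screened first in duplicate at 25 uM.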

Test [3] concerns the target rat Peripheral-type Benzodiazepine Receptor (PBR), Tspo (gene 24230) (UniProt P16257). Nature of the test: NVS_MP_rPBR: NovaScreen (NVS) Membrane Protein Assay for rat Peripheral-type Benzodiazepine Receptor (PBR) (AID 2283335). The method in brief: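 Rat kidney membranes; radioligand binding with displacement, filter-based scintillation counting, 1 h incubation. Primary screen in duplicate at 25 uM, actives followed in concentration series; loss of binding vs DMSO.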

The target of test [4] is human Peripheral-type Benzodiazepine Receptor (PBR), TSPO (gene 706) (UniProt P30536). Nature of the test: NVS_MP_hPBR: NovaScreen (NVS) Membrane Protein Assay for human Peripheral-type Benzodiazepine Receptor (PBR) (AID 2283331).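 Further: hits reduce radioligand binding relative to DMSO baseline.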 In outline:
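Radioligand displacement on human colonic cell membranes, 1 h incubation; bound radioactivity by filtration and scintillation counting. Primary screen in duplicate at 25 uM single concentration, actives followed up in concentration series; loss of binding versus DMSO.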

The next test has as its system NCBI gene 100848466. In words: NVS_NR_bPR: NovaScreen (NVS) Nuclear Receptor Binding Assay for bovine Progextron Receptor (PR) (AID 2283343).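 Further: actives lower bound radioligand signal below DMSO meaning displacement of the label.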 On the procedure: NVS_NR_bPR is a biochemical, single-readout assay that uses extracted gene-proteins from Bovine uterine membranes in a tissue-based cell-free assay. Measurements were taken 18 hours after chemical dosing in a 96-well plate.NVS_NR_bPR is one of one assay component(s) measured or calculated from the NVS_NR_bPR assay. It is designed to make measurements of radioligand binding, a form of binding reporter, as detected with scintillation counting signals by Lysate-based radiodetection technology.Data from the assay component NVS_NR_bPR was analyzed into 1 assay endpoint. This assay endpoint, NVS_NR_bPR, was analyzed in the positive analysis fitting direction relative to DMSO as the negative control and baseline of activity. […] Furthermore, this assay endpoint can be referred to as a primary readout, because the performed assay has only produced 1 assay endpoint. […]
Binding assays used specific radioligands (tritiated, iodinated) with non-radioactive competitive displacement ligands in agonist or antagonist protocols (as indicated) and various reference compounds and inhibitors to titrate specific binding to receptors and transporters. Most enzyme assays (CYPs, kinases, phosphatases, proteases, HDACs) used recombinant protein and specific substrates (fluorescence mostly, some colorimetric and radioactive) and inhibitors, followed by a biochemical separation of substrate and product. […]

The target in test [5] is human Androgen Receptor (AR), AR (gene 367) (UniProt P10275). Nature of the test: NVS_NR_hAR: NovaScreen (NVS) Nuclear Receptor Binding Assay for human Androgen Receptor (AR) (AID 2283332). The procedure:
NVS_NR_hAR is a biochemical, single-readout assay that uses extracted gene-proteins from LnCAP in a cell-free assay. Measurements were taken 20 hours after chemical dosing in a 96-well plate.NVS_NR_hAR is one of one assay component(s) measured or calculated from the NVS_NR_hAR assay. It is designed to make measurements of radioligand binding, a form of binding reporter, as detected with scintillation counting signals by Lysate-based radiodetection technology.Data from the assay component NVS_NR_hAR was analyzed into 1 assay endpoint. This assay endpoint, NVS_NR_hAR, was analyzed in the positive analysis fitting direction relative to DMSO as the negative control and baseline of activity. Using a type of binding reporter, loss-of-signal activity can be used to understand changes in the binding as they relate to the gene AR. Furthermore, this assay endpoint can be referred to as a primary readout, because the performed assay has only produced 1 assay endpoint. To generalize the intended target to other relatable targets, this assay endpoint is annotated to the nuclear receptor intended target family, where the subfamily is steroidal.
Binding assays used specific radioligands (tritiated, iodinated) with non-radioactive competitive displacement ligands in agonist or antagonist protocols (as indicated) and various reference compounds and inhibitors to titrate specific binding to receptors and transporters. Most enzyme assays (CYPs, kinases, phosphatases, proteases, HDACs) used recombinant protein and specific substrates (fluorescence mostly, some colorimetric and radioactive) and inhibitors, followed by a biochemical separation of substrate and product. All assays for the biochemical HTS were initially run in duplicate at a single concentration (10 uM for CYP450 assays and 25 uM for all others). […] Each assay was run with positive and negative controls, and concurrent controls on every plate. The follow-up (secondary) screen tested active chemical-pairs in concentration series, as well as a few additional assays not tested in the primary screen, some selected negative inactives, and several cases re-run in the concentration series for confirmatory purposes.

Test [6] has as its target Estrogen receptor (Homo sapiens) (UniProt P03372). Nature of the test: NVS_NR_hER: NovaScreen (NVS) Nuclear Receptor Binding Assay for human Estrogen Receptor (ER) (AID 2283348). The method in brief: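 Radioligand competitive displacement binding to estrogen receptor from MCF7 extract, cell-free; 18 h after dosing, scintillation read-out. Primary screen in duplicate at 25 uM; actives followed up in concentration series; loss of signal vs DMSO.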

In test [7] the target is chimpanzee Androgen Receptor (AR), AR (gene 747460) (UniProt O97775). Nature of the test: NVS_NR_cAR: NovaScreen (NVS) Nuclear Receptor Binding Assay for chimpanzee Androgen Receptor (AR) (AID 2283346).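 Further: a loss of bound radioligand signal versus DMSO counts as binding.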 In outline: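 Radioligand binding to chimpanzee AR expressed in Sf9/Sf21 cells, cell-free, measured 72 h after dosing by lysate-based scintillation counting. Loss of signal vs DMSO; initial duplicate screen at 25 uM, actives retested in concentration series.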
Sequence of chimpanzee Androgen Receptor (AR), AR (gene 747460) (O97775 whole entry, looked up): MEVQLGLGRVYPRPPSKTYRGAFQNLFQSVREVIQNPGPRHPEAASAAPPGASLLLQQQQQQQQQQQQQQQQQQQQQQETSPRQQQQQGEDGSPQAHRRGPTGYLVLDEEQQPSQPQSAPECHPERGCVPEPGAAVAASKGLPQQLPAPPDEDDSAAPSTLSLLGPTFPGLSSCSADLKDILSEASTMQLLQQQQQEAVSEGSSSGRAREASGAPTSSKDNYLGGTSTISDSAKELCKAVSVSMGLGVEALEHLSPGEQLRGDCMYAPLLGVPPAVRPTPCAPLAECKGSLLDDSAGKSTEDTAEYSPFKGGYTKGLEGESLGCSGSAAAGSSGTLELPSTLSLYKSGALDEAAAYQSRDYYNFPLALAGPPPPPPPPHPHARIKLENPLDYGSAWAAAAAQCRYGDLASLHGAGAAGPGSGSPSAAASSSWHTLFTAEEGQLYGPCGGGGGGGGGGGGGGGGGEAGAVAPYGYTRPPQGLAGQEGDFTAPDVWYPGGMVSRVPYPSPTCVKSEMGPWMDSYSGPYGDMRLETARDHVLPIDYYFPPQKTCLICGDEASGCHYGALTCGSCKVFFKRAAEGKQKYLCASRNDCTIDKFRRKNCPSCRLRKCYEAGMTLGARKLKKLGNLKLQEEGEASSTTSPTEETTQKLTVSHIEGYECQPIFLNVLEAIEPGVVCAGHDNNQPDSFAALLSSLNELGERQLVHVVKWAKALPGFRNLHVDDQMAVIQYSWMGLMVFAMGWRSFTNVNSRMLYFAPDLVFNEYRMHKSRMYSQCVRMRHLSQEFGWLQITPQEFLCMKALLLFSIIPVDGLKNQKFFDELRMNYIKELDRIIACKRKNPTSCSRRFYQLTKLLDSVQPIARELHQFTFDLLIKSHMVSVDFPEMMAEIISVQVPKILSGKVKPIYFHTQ

Values joined by “and” are separate entries in the source; they are usually repeats but may differ in a detail not shown here. Equal entries are not always repeated. Results filed as inconclusive are left out. Active and inactive are the calls of the source. How the source made its calls: active means hit-call score of the fitted dose curve at least 0.9, where 1 is the maximum; inconclusive means response in the unintended direction; inactive means score below 0.9.

Sequence of human Peripheral-type Benzodiazepine Receptor (PBR), TSPO (gene 706) (P30536 whole entry, looked up): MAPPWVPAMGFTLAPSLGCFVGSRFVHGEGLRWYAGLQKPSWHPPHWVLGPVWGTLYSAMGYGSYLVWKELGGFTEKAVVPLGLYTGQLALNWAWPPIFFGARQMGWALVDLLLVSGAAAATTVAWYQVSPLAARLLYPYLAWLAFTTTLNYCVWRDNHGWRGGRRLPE
Sequence of rat Peripheral-type Benzodiazepine Receptor (PBR), Tspo (gene 24230) (P16257 whole entry, looked up): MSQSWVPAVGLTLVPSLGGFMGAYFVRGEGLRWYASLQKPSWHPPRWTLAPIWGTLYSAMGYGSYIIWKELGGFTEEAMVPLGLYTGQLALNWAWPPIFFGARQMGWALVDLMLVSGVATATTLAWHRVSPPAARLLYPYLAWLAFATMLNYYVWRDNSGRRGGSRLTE
Sequence of human Constitutive Androstane Receptor (CAR), NR1I3 (gene 9970) (Q14994 whole entry, looked up): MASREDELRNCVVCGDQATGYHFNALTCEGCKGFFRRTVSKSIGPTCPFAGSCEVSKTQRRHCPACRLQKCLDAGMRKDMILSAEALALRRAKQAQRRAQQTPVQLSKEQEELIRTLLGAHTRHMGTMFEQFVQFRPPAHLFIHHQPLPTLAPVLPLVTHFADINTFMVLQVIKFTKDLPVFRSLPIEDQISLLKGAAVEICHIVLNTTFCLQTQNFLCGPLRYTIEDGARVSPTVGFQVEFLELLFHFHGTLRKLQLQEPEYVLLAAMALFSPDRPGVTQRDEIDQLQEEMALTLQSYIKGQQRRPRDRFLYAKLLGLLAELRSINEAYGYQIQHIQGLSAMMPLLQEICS
Sequence of human Androgen Receptor (AR), AR (gene 367) (P10275 whole entry, looked up): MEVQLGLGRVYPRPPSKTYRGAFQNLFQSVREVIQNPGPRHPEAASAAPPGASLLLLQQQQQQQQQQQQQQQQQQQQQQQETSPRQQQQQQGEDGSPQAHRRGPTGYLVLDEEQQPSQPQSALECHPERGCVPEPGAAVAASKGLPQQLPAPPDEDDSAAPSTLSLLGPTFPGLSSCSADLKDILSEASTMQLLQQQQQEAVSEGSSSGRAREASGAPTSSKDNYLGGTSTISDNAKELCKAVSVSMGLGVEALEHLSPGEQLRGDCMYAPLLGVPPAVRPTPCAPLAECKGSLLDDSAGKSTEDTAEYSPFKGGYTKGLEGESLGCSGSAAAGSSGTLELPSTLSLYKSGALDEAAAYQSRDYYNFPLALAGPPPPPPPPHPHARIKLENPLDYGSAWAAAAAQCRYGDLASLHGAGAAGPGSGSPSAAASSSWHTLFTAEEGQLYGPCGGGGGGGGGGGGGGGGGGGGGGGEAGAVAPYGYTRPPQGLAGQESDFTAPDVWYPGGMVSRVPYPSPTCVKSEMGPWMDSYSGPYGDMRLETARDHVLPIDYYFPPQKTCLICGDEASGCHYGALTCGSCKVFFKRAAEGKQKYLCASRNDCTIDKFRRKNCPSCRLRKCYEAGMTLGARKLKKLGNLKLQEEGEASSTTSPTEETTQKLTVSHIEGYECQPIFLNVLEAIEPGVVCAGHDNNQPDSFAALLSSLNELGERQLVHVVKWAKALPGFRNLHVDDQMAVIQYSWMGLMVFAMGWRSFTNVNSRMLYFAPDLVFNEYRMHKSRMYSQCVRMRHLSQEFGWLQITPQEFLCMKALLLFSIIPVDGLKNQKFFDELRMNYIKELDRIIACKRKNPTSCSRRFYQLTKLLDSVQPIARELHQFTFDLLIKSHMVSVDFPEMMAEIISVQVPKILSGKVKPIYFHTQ
Sequence of Estrogen receptor (Homo sapiens) (P03372 whole entry, looked up): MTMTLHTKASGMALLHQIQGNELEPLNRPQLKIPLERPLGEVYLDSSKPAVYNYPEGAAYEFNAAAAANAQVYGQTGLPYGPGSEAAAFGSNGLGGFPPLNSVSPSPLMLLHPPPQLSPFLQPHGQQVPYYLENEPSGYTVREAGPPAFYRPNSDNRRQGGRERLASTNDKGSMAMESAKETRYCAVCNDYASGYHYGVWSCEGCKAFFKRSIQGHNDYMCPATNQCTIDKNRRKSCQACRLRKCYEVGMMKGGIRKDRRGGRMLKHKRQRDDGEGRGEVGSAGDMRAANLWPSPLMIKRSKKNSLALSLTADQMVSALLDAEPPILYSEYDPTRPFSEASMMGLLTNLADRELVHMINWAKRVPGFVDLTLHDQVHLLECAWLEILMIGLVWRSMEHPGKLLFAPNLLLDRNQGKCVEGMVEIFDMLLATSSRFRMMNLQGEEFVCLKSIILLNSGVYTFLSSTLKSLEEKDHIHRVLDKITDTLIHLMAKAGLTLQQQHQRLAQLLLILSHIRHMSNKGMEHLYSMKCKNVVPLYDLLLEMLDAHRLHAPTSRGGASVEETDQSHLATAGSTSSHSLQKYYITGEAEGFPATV

For the compound `CC(C)O.CC(C)O.OCCN(CCO)CCO.OCCN(CCO)CCO.[Ti]`, in test [1], the AC50 is 25 µM (active).
With `Nc1nc(N)nc(Cl)n1`, the outcome in test [2] was inactive.
`CC1(C)[C@H](C(=O)O[C@H](C#N)c2cccc(Oc3ccccc3)c2)[C@@H]1/C=C(\Cl)C(F)(F)F`: in test [3], the result was inactive.
As for `Cc1ccccc1OP(=O)(Oc1ccccc1C)Oc1ccccc1C`, the concentration at half-maximal activity (AC50) in test [4] was 0.8 µM (active); in test [3] it was 17.1 µM (active).
On to `CCOC(=O)C(SP(=S)(OC)OC)c1ccccc1` (configuration not stated), for which the half-maximal activity concentration (AC50) was 13.4 µM (active) in test [4] and 7.41 µM (active) in test [3].
Take `CCOP(=S)(OCC)O/N=C(\C#N)c1ccccc1`: the result in test [4] was inactive. Also, in test [3], the concentration at half-maximal activity (AC50) is 16.2 µM (active).
Turning to `CCCCCCCCCCCCc1cccc(S(=O)(=O)O)c1`, the AC50 in test [3] was 12.4 µM (active); in the test with NCBI gene 100848466, 19.5 µM (active); in test [1], 17.9 µM (active).
Turning to `O=C1C=CC(=O)c2ccccc21`, in test [5], the AC50 was 33.9 µM (active).
On to `CCCCOP(=O)(CCCC)OCCCC`, for which the concentration at half-maximal activity (AC50) is 6.98 µM (active) in test [4] and 1.62 µM (active) in test [3].
Consider `O=[N+]([O-])c1ccc(Nc2ccccc2)cc1`, for which the call in test [3] and in test [6] was inactive.
For `Cc1ccc(OP(=O)(Oc2ccc(C)cc2C)Oc2ccc(C)cc2C)c(C)c1`, the half-maximal activity concentration (AC50) in test [4] is 0.422 µM (active); in test [3], 1.06 µM (active).
As to `CCOC(=O)CCN(SN(C)C(=O)Oc1cccc2c1OC(C)(C)C2)C(C)C`, the AC50 in test [4] is 5.06 µM (active); in test [3], 4.91 µM (active).
For `OC(Cc1ccccc1Cl)(Cn1[nH]cnc1=S)C1(Cl)CC1` (configuration not stated), the result in test [5] and in test [7] was inactive.
Consider `CC(C)(COCC1CO1)COCC1CO1` (configuration not stated), for which, in test [3], the result was inactive.
As for `CC(C)N(C(=O)CCl)c1ccccc1`, the AC50 in test [4] is 7.59 µM (active) and 7.28 µM (active); in test [3], 3.16 µM (active) and 407 nM (active). The result in test [6] was inactive.

What is called AC50 is the concentration at which the activity in the assay is half-maximal.
